Experimental data taken from the supplement of paper PMC6992640.
± gives the standard deviation of the averaged measurements.

Legend:
Test in all cases: cell viability (% of vehicle); higher = less cytotoxic
Settings in all cases: 10 µM; 72 h
HCI01 = system: HCI01 (cells of a triple-negative basal-like breast cancer xenograft)
HCI03 = system: HCI03 (cells of an ER-positive luminal breast cancer xenograft)
HCI09 = system: HCI09 (cells of a triple-negative luminal androgen receptor type breast cancer xenograft)
HCI11 = system: HCI11 (cells of an ER-positive luminal breast cancer xenograft)
HCI13 = system: HCI13 (cells of an ER-positive luminal breast cancer xenograft)
HCI16 = system: HCI16 (cells of a triple-negative basal-like breast cancer xenograft)
UCD52 = system: UCD52 (cells of a triple-negative basal-like breast cancer xenograft)
WHIM2 = system: WHIM2 (cells of a triple-negative basal-like breast cancer xenograft)
WHIM30 = system: WHIM30 (cells of a triple-negative basal-like breast cancer xenograft)
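Note: PDX cells carrying CMV promoter-driven luciferase, viability read as total photon flux per second by IVIS imaging following D-luciferin, vehicle control 0.1% DMSO.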

SMILES	cell viability (HCI01)	cell viability (HCI03)	cell viability (HCI09)	cell viability (HCI11)	cell viability (HCI13)	cell viability (HCI16)	cell viability (UCD52)	cell viability (WHIM2)	cell viability (WHIM30)
CS(=O)(=O)Nc1ccc([N+](=O)[O-])cc1Oc1ccccc1 [Nimesulide]	146 ± 23	117	80.56 ± 0.45	104	109 ± 4.1	144	81.5 ± 15	107 ± 13	92.5 ± 2.9
CNC(=C[N+](=O)[O-])NCCSCc1csc(CN(C)C)n1 [Nizatidine]	150 ± 9.3	120	108 ± 15	92.7	96.2 ± 5.7	133	83.6 ± 12	96.6 ± 1.9	123 ± 17
COc1ccccc1OCC(O)COC(N)=O (centres undefined) [Methyocarbamol]	148 ± 10	132	144 ± 44	108	109 ± 3.5	111	104 ± 8.4	104 ± 27	134 ± 2.3
Oc1ccc(OC2CCCCO2)cc1 (centres undefined) [Deoxyarbutin]	103 ± 22	138	127 ± 11	112	84.9 ± 5.5	145	129 ± 4.3	132 ± 34	117 ± 11
CCCCOc1cc(C(=O)OCCN(CC)CC)ccc1N.Cl [Oxybuprocaine HCl]	162 ± 33	99.6	83.9 ± 11	88.8	95.5 ± 34	149	90 ± 31	126 ± 24	189 ± 3.2
CC(C)c1nc(CN(C)C(=O)NC(CCN2CCOCC2)C(=O)NC(CCC(Cc2ccccc2)NC(=O)OCc2cncs2)Cc2ccccc2)cs1 (centres undefined) [Cobicistat (GS-9350)]	83.3 ± 3.6	74.2	53.3 ± 17	52.3	64.4 ± 11	128	67 ± 4.4	78.1 ± 3.2	96.6 ± 3.7
CCCN1CCCCC1C(=O)Nc1c(C)cccc1C.Cl (centres undefined) [Ropivacaine HCl]	98.4 ± 14	128	96 ± 5.6	86	96.2 ± 3.2	121	90.97 ± 0.57	92.8 ± 8.5	97.5 ± 4.7
CC(=O)O.CC(O)C(CO)NC(=O)C1CSSCC(NC(=O)C(N)Cc2ccccc2)C(=O)NC(Cc2ccccc2)C(=O)NC(Cc2c[nH]c3ccccc23)C(=O)NC(CCCCN)C(=O)NC(C(C)O)C(=O)N1 (centres undefined) [Octreotide acetate]	86.6 ± 6.2	135	87.9 ± 14	95.4	87.9 ± 3.6	90.1	84.3 ± 9.8	86.9 ± 20	102 ± 15
O=c1cc(O)c(Cl)c[nH]1 [Gimeracil]	96.4 ± 1.7	131	94 ± 19	112	123 ± 14	91	87.8 ± 3.9	102 ± 15	101 ± 17
c1cc(CN2CCCNCCNCCCNCC2)ccc1CN1CCCNCCNCCCNCC1 [Plerixafor (AMD3100)]	99.4 ± 11	86.8	92.6 ± 9.3	84.7	85.1 ± 4.1	87.9	92.3 ± 9.7	73 ± 11	110 ± 12
O=C(O)C=Cc1ccccc1 [Cinnamic acid]	98.7 ± 32	108	96 ± 4.4	94.3	107 ± 15	121	98.4 ± 12	105 ± 15	117.9 ± 0.11
CCCCCCCCCCCC(CC1OC(=O)C1CCCCCC)OC(=O)C(CC(C)C)NC=O (centres undefined) [Orlistat]	126.7 ± 0.42	122	123 ± 42	110	97.6 ± 13	81.3	76.1 ± 1	79.1 ± 21	123 ± 6.8
CO/N=C(\C(=O)N[C@@H]1C(=O)N2C(C(=O)O)=C(CSc3nc(=O)c(O)nn3C)CS[C@H]12)c1csc(N)n1 [Ceftriaxone Sodium Trihydrate]	148 ± 45	111	98.6 ± 26	101	77.6 ± 1.9	125	106 ± 1.4	130 ± 13	109 ± 2.1
CN1CC(=O)N2[C@H](c3ccc4c(c3)OCO4)c3[nH]c4ccccc4c3C[C@@H]2C1=O [Tadalafil]	108 ± 1.5	150	90 ± 22	141	95.7 ± 3.2	88.4	96.7 ± 12	112 ± 3	105 ± 16
CCC1C(O)C2C3CCC(C(C)CCC(=O)O)C3(C)CCC2C2(C)CCC(O)CC12 (centres undefined) [Obeticholic Acid]	137 ± 53	149	77.56 ± 0.36	112	81.8 ± 14	145	98.9 ± 10	120 ± 1.9	151 ± 2.4
CCCNC(C)C(=O)Nc1c(C)csc1C(=O)OC.Cl (centres undefined) [Articaine HCl]	104 ± 4.9	115	116 ± 7	96.9	79.6 ± 10	133	94.3 ± 5.7	104 ± 18	129 ± 5.7
CCC1=C(C)CN(C(=O)NCCc2ccc(S(=O)(=O)NC(=O)NC3CCC(C)CC3)cc2)C1=O (centres undefined) [Glimepiride]	158 ± 17	123	86.6 ± 14	147	93.2 ± 11	158	129 ± 3.5	105 ± 6.7	164.4 ± 0.77
Cl.O=C1CN2Cc3c(ccc(Cl)c3Cl)NC2=N1 [Anagrelide HCl]	121 ± 3.8	140	103 ± 9.3	120	128 ± 11	103	84.4 ± 4.6	116 ± 3.4	98.1 ± 2.5
COCCOC(=O)C1=C(C)NC(C)=C(C(=O)OC(C)C)C1c1cccc([N+](=O)[O-])c1 (centres undefined) [Nimodipine]	136 ± 0.51	107	128 ± 25	115	87.6 ± 5.7	121	114 ± 5.1	132 ± 7.9	157 ± 28
NC(=O)Cc1cccc(C(=O)c2ccccc2)c1N [Nepafenac]	117 ± 21	101	94.6 ± 3.9	95.4	84.1 ± 5.7	94.2	104 ± 1.5	159 ± 69	136 ± 14
CC(C(=O)[O-])c1cccc(Oc2ccccc2)c1.CC(C(=O)[O-])c1cccc(Oc2ccccc2)c1.[Ca+2] (centres undefined) [Fenoprofen Calcium]	112 ± 34	100	101 ± 7.6	94.3	121 ± 16	105	83 ± 3.5	98.7 ± 7.4	169 ± 11
